Test results published in PubChem BioAssay (Tox21).
Values joined by “and” are separate entries in the source; they are usually repeats but may differ in a detail not shown here. Equal values may be shown once. Some structures have more than one record in an assay (separate samples or runs), and their calls can disagree. Active and inactive are the calls of the source. Unless noted, calls come from the whole dose curve; as a rule, active = well fitted curve in the direction sought with a large enough effect in the repeat runs; inconclusive = weak or mixed curves; inactive = no such curve, though single readings can be large; an effect the other way counts as inactive or inconclusive.

Assays:
[1] = qHTS assay to identify small molecule antagonists of the thyroid receptor (TR) signaling pathway - cell viability counter screen (AID 743064); note: nearly all actives have a fitted effect of over 50% in size; note: potency is the fitted concentration of half-maximal effect
How it was run: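 Rat GH3 pituitary tumor cells stably expressing two TR response elements driving luciferase were plated, rested 4 h, then dosed with library compounds and T3 (1 nM final). After 23.5 h at 37 °C, CellTiter-Fluor was added for 30 min and fluorescence recorded.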

[2] = qHTS assay to identify small molecule antagonists of the thyroid receptor (TR) signaling pathway (AID 743065); note: nearly all actives have a fitted effect of over 55% in size; note: potency is the fitted concentration of half-maximal effect
How it was run: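 GH3.TRE-Luc rat pituitary cells (two TREs driving luciferase) were dosed with compound, then stimulated with 1 nM T3 (final) for 23.5 h at 37 C. ONE-Glo luminescence was the read-out, with CellTiter-Fluor fluorescence as the cytotoxicity counter-screen.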

[3] = test system: thyroid hormone receptor (rat, GH3 cells); experiment: qHTS assay to identify small molecule agonists of the thyroid receptor (TR) signaling pathway (AID 743066; calls by dose curve; note: potency is the fitted concentration of half-maximal effect)
[4] = biological target: Estrogen receptor (Homo sapiens) (UniProt P03372); experiment: qHTS assay to identify small molecule antagonists of the estrogen receptor alpha (ER-alpha) signaling pathway (AID 743069; active = well fitted curve in the direction sought with a large enough effect in the signal ratio in the repeat runs, not every such curve was filed as active; inconclusive = weak or mixed curves, or effect the other way; inactive = no such curve, though single readings can be large or run the other way; the % refers to the signal ratio; note: potency is the fitted concentration of half-maximal effect)
How it was run: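 Reporter cells (ER-alpha-bla, HEK293 background) are conditioned overnight in stripped-serum medium (2% charcoal-stripped FBS). Compound and 17beta-estradiol exposure runs 18 hr at 37C, 5% CO2.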

[5] = qHTS assay to identify small molecule antagonists of the estrogen receptor alpha (ER-alpha) signaling pathway - cell viability counter screen (AID 743074; calls by dose curve;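 note: HEK293 cells carrying ER-alpha-UAS-bla reporter stimulated with 17beta-estradiol; nearly all actives have a fitted effect of over 45% in size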)
[6] = biological target: Estrogen receptor (Homo sapiens) (UniProt P03372); experiment: qHTS assay to identify small molecule agonists of the estrogen receptor alpha (ER-alpha) signaling pathway (AID 743075; calls by dose curve;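 note: HEK293 GripTite cells with ER-alpha and UAS-driven beta-lactamase reporter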; note: potency is the fitted concentration of half-maximal effect)
[7] = qHTS assay to identify small molecule antagonists of the estrogen receptor alpha (ER-alpha) signaling pathway using the BG1 cell line (AID 743080; calls by dose curve;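 note: BG1 cells stimulated with 17beta-estradiol alongside compound; nearly all actives have a fitted effect of over 25% in size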; note: potency is the fitted concentration of half-maximal effect)
How it was run: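 Endogenous full-length ER-alpha in BG1-Luc-4E2 cells drives a stably integrated 4×ERE luciferase gene; compounds were tested against 17beta-estradiol over 21.5 h, with luminescence and multiplexed viability fluorescence recorded.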

[8] = qHTS assay to identify small molecule antagonists of the estrogen receptor alpha (ER-alpha) signaling pathway using the BG1 cell line - cell viability counter screen (AID 743081);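 note: compound given together with 17beta-estradiol as the ER stimulus; nearly all actives have a fitted effect of over 45% in size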
[9] = biological target: Aromatase (Homo sapiens) (UniProt P11511); experiment: qHTS assay to identify aromatase inhibitors (AID 743083); note: nearly all actives have a fitted effect of over 55% in size; note: potency is the fitted concentration of half-maximal effect
[10] = biological target: Estrogen receptor (Homo sapiens) (UniProt P03372); experiment: qHTS assay to identify small molecule agonists of the estrogen receptor alpha (ER-alpha) signaling pathway using the BG1 cell line (AID 743079); settings: BG1Luc4E2 cells, ERE-luciferase agonist, 22 h; activation: at 70.3 µM (top of the series); note: nearly all actives have a fitted effect of over 20% in size; note: potency is the fitted concentration of half-maximal effect
% is set by controls: 0 for no effect and ±100 for the full control effect.

Aromatase (Homo sapiens), sequence (P11511 whole entry, looked up): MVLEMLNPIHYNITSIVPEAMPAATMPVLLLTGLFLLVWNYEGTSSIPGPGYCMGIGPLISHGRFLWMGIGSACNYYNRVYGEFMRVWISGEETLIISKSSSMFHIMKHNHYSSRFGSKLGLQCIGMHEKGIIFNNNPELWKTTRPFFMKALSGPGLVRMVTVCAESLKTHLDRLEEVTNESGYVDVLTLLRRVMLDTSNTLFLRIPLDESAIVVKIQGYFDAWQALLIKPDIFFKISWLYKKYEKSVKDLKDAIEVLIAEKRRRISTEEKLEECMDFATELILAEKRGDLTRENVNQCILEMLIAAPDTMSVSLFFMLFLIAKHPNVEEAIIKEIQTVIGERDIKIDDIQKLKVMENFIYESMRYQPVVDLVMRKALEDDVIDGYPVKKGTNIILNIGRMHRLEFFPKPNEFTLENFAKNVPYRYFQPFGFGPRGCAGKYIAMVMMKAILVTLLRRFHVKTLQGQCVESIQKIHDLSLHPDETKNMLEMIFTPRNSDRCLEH
Estrogen receptor (Homo sapiens), sequence (P03372 whole entry, looked up): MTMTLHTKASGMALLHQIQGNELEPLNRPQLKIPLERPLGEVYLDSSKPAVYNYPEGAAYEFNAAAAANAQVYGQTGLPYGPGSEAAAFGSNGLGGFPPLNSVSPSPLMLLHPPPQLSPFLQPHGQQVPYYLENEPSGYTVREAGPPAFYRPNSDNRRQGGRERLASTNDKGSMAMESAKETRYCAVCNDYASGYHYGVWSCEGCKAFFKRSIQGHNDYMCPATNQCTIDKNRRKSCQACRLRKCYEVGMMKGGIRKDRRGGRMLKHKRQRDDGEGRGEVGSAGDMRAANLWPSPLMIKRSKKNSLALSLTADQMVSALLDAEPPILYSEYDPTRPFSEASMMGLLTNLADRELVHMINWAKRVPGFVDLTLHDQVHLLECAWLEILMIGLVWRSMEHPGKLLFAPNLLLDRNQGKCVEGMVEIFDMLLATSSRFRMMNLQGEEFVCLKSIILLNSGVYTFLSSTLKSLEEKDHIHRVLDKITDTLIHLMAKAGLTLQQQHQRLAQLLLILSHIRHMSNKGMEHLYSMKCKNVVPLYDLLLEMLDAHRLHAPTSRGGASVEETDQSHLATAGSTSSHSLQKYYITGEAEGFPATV

Clc1ccc(C(c2ccc(Cl)cc2)C(Cl)Cl)cc1
62.1 µM (active) and inactive: Potency [9]
inactive: Potency [3] | Potency [4] | Potency [5] | Potency [6] | Potency [7] | Potency [8]
active: Potency [1] 24.7 µM and 68.6 µM | Potency [2] 24.7 µM and 43.3 µM

ClC1(Cl)C2(Cl)C3(Cl)C4(Cl)C(Cl)(Cl)C5(Cl)C3(Cl)C1(Cl)C5(Cl)C24Cl (stereo not drawn)
inactive: Potency [1] | Potency [2] | Potency [3] | Potency [4] | Potency [5] | Potency [6] | Potency [10] | Potency [7] | Potency [8] | Potency [9]

CCCCc1ccccc1
inactive: Potency [1] | Potency [2] | Potency [3] | Potency [4] | Potency [5] | Potency [6] | Potency [10] | Potency [7] | Potency [8] | Potency [9]

CN/C(=N\[N+](=O)[O-])NCc1cnc(Cl)s1
inactive: Potency [1] | Potency [2] | Potency [3] | Potency [4] | Potency [5] | Potency [6] | Potency [10] | Potency [7] | Potency [8] | Potency [9]

CNC(=O)CSP(=O)(OC)OC
inactive: Potency [1] | Potency [2] | Potency [3] | Potency [4] | Potency [5] | Potency [6] | Potency [10] | Potency [7] | Potency [8] | Potency [9]

CN1[C@@H]2CC[C@H]1CC(O)C2 (stereo partly drawn)
inactive: Potency [1] | Potency [2] | Potency [3] | Potency [4] | Potency [5] | Potency [6] | Potency [10] | Potency [7] | Potency [8] | Potency [9]

CCN(CC)CCN1C(=O)CN=C(c2ccccc2F)c2cc(Cl)ccc21
inactive: Potency [3] | Potency [4] | Potency [5] | Potency [6] | Potency [10] | Potency [7] | Potency [8] | Potency [9]
active: Potency [1] 29.8 µM | Potency [2] 23.7 µM

CC(C)N(C(=O)CCl)c1ccccc1
active: Potency [1] 27.3 µM and 34.4 µM | Potency [2] 68.6 µM and 48.6 µM | Potency [4] 15.5 µM [inconclusive] and 6.92 µM [inconclusive] | Potency [7] 54.5 µM and 61.1 µM | Potency [9] 21.7 µM and 27.3 µM
inactive: Potency [3] | Potency [5] | Potency [6] | Potency [8]

CSC(C)(C)/C=N/O
inactive: Potency [1] | Potency [2] | Potency [3] | Potency [4] | Potency [5] | Potency [6] | Potency [7] | Potency [8] | Potency [9]

O=[N+]([O-])c1ccccc1-c1ccccc1
inactive: Potency [1] | Potency [2] | Potency [3] | Potency [4] | Potency [5] | Potency [6] | Potency [7] | Potency [8] | Potency [9]

[O]=[Cr][O][Cr]=[O]
inactive: Potency [1] | Potency [2] | Potency [3] | Potency [4] | Potency [5] | Potency [6] | Potency [10] | Potency [7] | Potency [8] | Potency [9]

CC(Cl)CCl (stereo not drawn)
inactive: Potency [1] | Potency [2] | Potency [3] | Potency [4] | Potency [5] | Potency [6] | Potency [10] | Potency [7] | Potency [8] | Potency [9]

CCC1(CC)C(=O)N=C(O)NC1=O
inactive: Potency [1] | Potency [2] | Potency [3] | Potency [4] | Potency [5] | Potency [6] | Potency [10] | Potency [7] | Potency [8] | Potency [9]

C=CC(=C)C
inactive: Potency [1] | Potency [2] | Potency [3] | Potency [4] | Potency [5] | Potency [6] | Potency [8] | Potency [9]

C=CCOC(=O)c1ccccc1N
inactive: Potency [1] | Potency [2] | Potency [3] | Potency [4] | Potency [5] | Potency [6] | Potency [10] | Potency [7] | Potency [8] | Potency [9]

N#Cc1ccc(N(CC(N)=O)CC(F)(F)F)cc1C(F)(F)F
inactive: Potency [1] | Potency [2] | Potency [3] | Potency [4] | Potency [5] | Potency [6] | Potency [10] | Potency [7] | Potency [8] | Potency [9]

C=CCBr
inactive: Potency [1] | Potency [2] | Potency [3] | Potency [4] | Potency [5] | Potency [6] | Potency [10] | Potency [7] | Potency [8] | Potency [9]

CC(Cc1ccc(OCC(=O)O)cc1)NCC(O)c1csc(C(F)(F)F)n1 (stereo not drawn)
active: Potency [3] 77 µM
inactive: Potency [1] | Potency [2] | Potency [4] | Potency [5] | Potency [6] | Potency [10] | Potency [7] | Potency [8] | Potency [9]

Nc1nc(N)nc(Cl)n1
inactive: Potency [1] | Potency [2] | Potency [3] | Potency [4] | Potency [5] | Potency [6] | Potency [10] | Potency [7] | Potency [8] | Potency [9]

CN(C)C(=S)SSC(=S)N(C)C
active: Potency [1] 133 nM and 9.55 µM and 21.7 nM | Potency [2] 94.4 nM and 269 nM and 15.4 nM | Potency [9] 188 nM and 47.9 nM and 15.4 nM
inactive: Potency [3] | Potency [4] | Potency [5] | Potency [6] | Potency [8]

N#CCCl
active: Potency [10] 28.4 µM
inactive: Potency [1] | Potency [2] | Potency [3] | Potency [4] | Potency [5] | Potency [7] | Potency [8] | Potency [9]

CC(C)c1c(CN(C)C(C)Cc2ccccc2)n(C)n(-c2ccccc2)c1=O (stereo not drawn)
inactive: Potency [1] | Potency [3] | Potency [4] | Potency [5] | Potency [6] | Potency [10] | Potency [7] | Potency [8] | Potency [9]
active: Potency [2] 11.4 µM

OCC(Br)CBr (stereo not drawn)
inactive: Potency [1] | Potency [2] | Potency [3] | Potency [4] | Potency [5] | Potency [6] | Potency [10] | Potency [7] | Potency [8] | Potency [9]

O=C1C(Cl)=C(Cl)C(=O)C(Cl)=C1Cl
inactive: Potency [3] | Potency [5] | Potency [10] | Potency [7] | Potency [8]
active: Potency [1] 15.3 µM and 13.7 µM | Potency [2] 9.65 µM and 5.45 µM | Potency [4] 54.9 µM [inconclusive] | Potency [6] 43.7 µM [activator] | Potency [9] 9.65 µM and 9.69 µM

BrCC(Br)(Br)Br
active: Potency [7] 35.6 µM
inactive: Potency [1] | Potency [2] | Potency [3] | Potency [4] | Potency [5] | Potency [6] | Potency [10] | Potency [8] | Potency [9]

O=C(N[C@@H]1N=C(c2ccccc2F)c2cccc3c2N(CC3)C1=O)c1cc2ccccc2[nH]1
inactive: Potency [1] | Potency [3]
active: Potency [2] 6.68 µM

CC(C)Br
inactive: Potency [1] | Potency [2] | Potency [3] | Potency [4] | Potency [5] | Potency [6] | Potency [10] | Potency [7] | Potency [8] | Potency [9]

CC1CN1 (stereo not drawn)
inactive: Potency [1] | Potency [2] | Potency [3] | Potency [4] | Potency [5] | Potency [6] | Potency [10] | Potency [7] | Potency [8] | Potency [9]

Cc1cnc2c(C(=O)O)c(Cl)ccc2c1
inactive: Potency [1] | Potency [2] | Potency [3] | Potency [4] | Potency [5] | Potency [6] | Potency [10] | Potency [7] | Potency [8] | Potency [9]

C[C@]12C/C(=C/O)C(=O)C[C@@H]1CC[C@@H]1[C@@H]2CC[C@@]2(C)[C@H]1CC[C@]2(C)O
inactive and 61.7 µM (active): Potency [1]
active: Potency [2] 29.8 µM and 55 µM | Potency [6] 674 nM [inconclusive] and 783 nM [inconclusive] | Potency [10] 211 nM and 97.8 nM
inactive: Potency [3] | Potency [4] | Potency [5] | Potency [7] | Potency [8] | Potency [9]

CCOC(=O)Cc1ccccc1
inactive: Potency [1] | Potency [2] | Potency [3] | Potency [4] | Potency [5] | Potency [6] | Potency [10] | Potency [7] | Potency [8] | Potency [9]

CCNc1nc(NC(C)C(C)C)nc(SC)n1 (stereo not drawn)
inactive: Potency [1] | Potency [2] | Potency [3] | Potency [4] | Potency [5] | Potency [6] | Potency [10] | Potency [7] | Potency [8] | Potency [9]

CCCCC/C=C\C/C=C\C/C=C\C/C=C\CCCC(=O)NCC(=O)O
inactive: activity change, negative = cytotoxic [1] 12.7% [at 8.44 µM] | activity, negative = inhibition [2] 6.65% [at 8.44 µM] | activation [3] 2.19% [at 8.08 µM] | activity, negative = inhibition [4] -29.7% [at 6.71 µM] | activity, negative = cytotoxicity [5] -15.9% [at 6.72 µM] | activation [6] -3.03% [at 6.71 µM] | activation [10] 2.37% [at 8.47 µM] | activity change, negative = inhibition [7] 0.823% [at 8.47 µM] | activity change, negative = cytotoxicity [8] 0.607% [at 8.47 µM] | activity, negative = inhibition [9] 4.53% [at 8.47 µM]

O=P(Cl)(Cl)Cl
inactive: Potency [1] | Potency [2] | Potency [3] | Potency [4] | Potency [5] | Potency [6] | Potency [10] | Potency [7] | Potency [8] | Potency [9]

O=NN(CCO)CCO
inactive: Potency [1] | Potency [2] | Potency [3] | Potency [4] | Potency [5] | Potency [6] | Potency [10] | Potency [7] | Potency [8] | Potency [9]

O=[N+]([O-])c1ccc(CCl)cc1
inactive: Potency [1] | Potency [2] | Potency [3] | Potency [4] | Potency [5] | Potency [6] | Potency [10] | Potency [8] | Potency [9]

CCC[CH2][Sn]([CH2]CCC)([O]C(C)=O)[O]C(C)=O
active: Potency [1] 19.5 µM | Potency [2] 3.89 µM | Potency [4] 31.2 µM [inconclusive] | Potency [9] 15.5 µM
inactive: Potency [3] | Potency [5] | Potency [6]

CNC(=O)Oc1cc(C)cc(C(C)C)c1
inactive: Potency [1] | Potency [2] | Potency [3] | Potency [5] | Potency [6] | Potency [10] | Potency [7] | Potency [8] | Potency [9]

Cc1ccc(C)c2ccccc12
inactive: Potency [1] | Potency [2] | Potency [3] | Potency [5] | Potency [8] | Potency [9]

NC1CCC(CC2CCC(N)CC2)CC1 (stereo not drawn)
inactive: Potency [1] | Potency [2] | Potency [3] | Potency [5] | Potency [6] | Potency [10] | Potency [7] | Potency [9]
